About 8,800 targets were measured; listed, in parts, are those with a hit and a random draw of the rest. About 0.5% of all pairs of compound and target were hits.
Columns and labels:
Experiment in all cases: log2 fold change, soluble protein after heating vs DMSO (PISA); higher = thermal stabilisation; K562 lysate, 10 uM; active = over 0.2 and 3.5 SD of the protein, either way, in both replicates (recomputed)
erlotinib = compound: C#Cc1cccc(Nc2ncnc3cc(OCCOC)c(OCCOC)cc23)c1 [erlotinib]
Summary of the method: (§1)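 K562 pellets were dounce-homogenised in PBS pH 7.4 containing 1 mM MgCl2, and the crude extract, at 1 mg/mL protein, was exposed to 10 μM compound for 30 min. Aliquots were heated for 3 min across 48°C-58°C, pooled, brought to 0.5% NP-40 at 4°C and spun at 21,000xg for 90 min, with the supernatant taken as soluble protein. TMTpro 16plex LC-MS/MS with equalised channel sums quantified that protein. Values are log-two fold changes in thermal stability relative to solvent controls, taken from duplicates.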

[1] = compound: C/C(=N\NC(=O)C1=CC(=CC=C1)S(=O)(=O)N2CCOCC2)/C3=C(C=CC(=C3)Cl)O
Summary of the method: as §1

[2] = compound: C1=CC(=CC=C1C2=NC3=C(N2)C=C(C=C3)C(=O)N)OC4=CC=C(C=C4)Cl
Summary of the method: as §1

[3] = compound: C1=CC2=C(C=CC(=C2)/C=C\3/C(=O)NC(=NCC4=CC=CS4)S3)N=C1
Summary of the method: as §1

[4] = compound: C1=CC2=NC=CN=C2C=C1/C=C/3\C(=O)NC(=O)S3
Summary of the method: as §1

[5] = compound: C1=CC=C(C=C1)C2=NC(=C(N2)C3=CC=NC=C3)C4=CC(=C(C=C4)Cl)O
Summary of the method: as §1

[6] = compound: C1=CC=C2C(=C1)C3=NNC4=CC=CC(=C43)C2=O
Summary of the method: as §1

[7] = compound: C1CCN(C1)C(=O)NC2=CC=CC(=C2)NC3=NC=C(C(=N3)NCCC4=CN=CN4)Br
Summary of the method: as §1

[8] = compound: C1CN(CCC1(CC2=CC=C(C=C2)Cl)N)C3=NC=NC4=C3C=CN4
Summary of the method: as §1

IRAK-1-4 Inhibitor I = compound: C1COCCN1CCN2C3=CC=CC=C3N=C2NC(=O)C4=CC(=CC=C4)[N+](=O)[O-] [IRAK-1-4 Inhibitor I]
Summary of the method: as §1

ibrutinib = compound: C=CC(=O)N1CCC[C@@H](n2nc(-c3ccc(Oc4ccccc4)cc3)c3c(N)ncnc32)C1 [ibrutinib]
Summary of the method: as §1

[9] = compound: CC(=O)c1cnc2ccc(-c3cc(Cl)c(O)c(Cl)c3)nc2c1N[C@H]1CC[C@H](CN(C)C)CC1
Summary of the method: as §1

ralimetinib = compound: CC(C)(C)Cn1c(N)nc2ccc(-c3[nH]c(C(C)(C)C)nc3-c3ccc(F)cc3)nc21 [ralimetinib]
Summary of the method: as §1

[10] = compound: CC(C)(O)CC(=O)NCCn1ccc2ncnc(Nc3ccc(Oc4cccc(C(F)(F)F)c4)c(Cl)c3)c21
Summary of the method: as §1

[11] = compound: CC(C)C1=C2N=C(C=C(N2N=C1)NCC3=CC=CC=C3)NCCCCCCN
Summary of the method: as §1

[12] = compound: CC1=C(C(CC(=O)N1)C2=CC=C(C=C2)C(F)(F)F)C(=O)NC3=C(C=C4C(=C3)C=NN4)F
Summary of the method: as §1

[13] = compound: CC1=C(C2=C(C=C1)C(=O)C3=CC=CC=C3N2CCCN)C
Summary of the method: as §1

[14] = compound: CC1=C(C=C(C=C1)NC(=O)C2=CC(=CC=C2)C(C)(C)C#N)NC3=CC4=C(C=C3)N=CN(C4=O)C
Summary of the method: as §1

[15] = compound: CC1=C(C=C(C=C1)NC(=O)C2=CC(=CC=C2)N(C)C)NC(=O)C3=CC=C(C=C3)O
Summary of the method: as §1

[16] = compound: CC1=CC=C(C=C1)SC2=C3C=C(SC3=CN=C2)C(=O)N
Summary of the method: as §1

Measured: log2 fold change

RNASEH2B (UniProt Q5TBB1)
Chain of UniProt Q5TBB1 (Q5TBB1 whole entry, looked up): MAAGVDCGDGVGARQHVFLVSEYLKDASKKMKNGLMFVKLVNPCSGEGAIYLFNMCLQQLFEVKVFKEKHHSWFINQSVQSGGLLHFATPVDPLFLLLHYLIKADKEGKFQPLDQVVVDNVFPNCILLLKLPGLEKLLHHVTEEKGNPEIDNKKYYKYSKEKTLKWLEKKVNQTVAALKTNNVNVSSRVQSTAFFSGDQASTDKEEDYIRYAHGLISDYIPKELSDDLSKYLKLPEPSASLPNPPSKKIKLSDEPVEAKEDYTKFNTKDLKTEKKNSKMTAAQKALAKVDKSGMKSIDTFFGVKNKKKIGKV
inactive: erlotinib -0.01 | [1] 0.006 | [2] -0.024 | [3] 0.019 | [4] -0.011 | [5] 0.009 | [6] 0.024 | [7] -0.01 | [8] -0.041 | IRAK-1-4 Inhibitor I -0.003 | ibrutinib -0.001 | [9] -0.032 | ralimetinib 0.026 | [10] 0 | [11] 0.031 | [12] -0.025 | [13] 0.024 | [14] 0.005 | [15] 0.025 | [16] 0.009

RBM22 (UniProt Q9NW64)
inactive: erlotinib 0.028 | [1] -0.005 | [2] 0.025 | [3] -0.07 | [4] 0.013 | [5] -0.034 | [6] -0.021 | [7] -0.02 | [8] 0.009 | IRAK-1-4 Inhibitor I 0.018 | ibrutinib 0.01 | [9] -0.007 | ralimetinib -0.03 | [10] -0.044 | [11] -0.033 | [12] 0.009 | [13] -0.014 | [14] 0.043 | [15] -0.01 | [16] -0.006

RETREG2 (UniProt Q8NC44)
Chain of UniProt Q8NC44 (Q8NC44 whole entry, looked up): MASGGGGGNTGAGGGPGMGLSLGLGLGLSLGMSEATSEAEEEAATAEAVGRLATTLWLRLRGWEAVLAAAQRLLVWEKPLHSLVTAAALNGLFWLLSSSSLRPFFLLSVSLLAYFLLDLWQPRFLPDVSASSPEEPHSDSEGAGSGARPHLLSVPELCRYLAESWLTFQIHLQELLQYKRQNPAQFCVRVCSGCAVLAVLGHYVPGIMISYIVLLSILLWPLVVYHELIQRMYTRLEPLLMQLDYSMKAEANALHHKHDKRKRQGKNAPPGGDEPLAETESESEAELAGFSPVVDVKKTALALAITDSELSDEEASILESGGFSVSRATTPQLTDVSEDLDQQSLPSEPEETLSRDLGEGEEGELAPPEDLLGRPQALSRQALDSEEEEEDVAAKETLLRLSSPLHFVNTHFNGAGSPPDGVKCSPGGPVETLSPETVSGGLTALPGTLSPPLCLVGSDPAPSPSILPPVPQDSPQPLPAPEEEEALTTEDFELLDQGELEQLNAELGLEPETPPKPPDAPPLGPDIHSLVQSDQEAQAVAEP
inactive: erlotinib -0.08 | [1] 0.036 | [2] -0.115 | [3] -0.055 | [4] 0.049 | [5] 0.035 | [6] -0.063 | [7] 0.022 | [8] 0.075 | IRAK-1-4 Inhibitor I 0.106 | ibrutinib 0.011 | [9] 0.009 | ralimetinib 0.071 | [10] -0.129 | [11] 0.062 | [12] 0.127 | [14] 0.051 | [15] 0.116 | [16] 0.011

RXRA (UniProt P19793)
inactive: erlotinib 0.102 | [2] 0.008 | [5] -0.025 | IRAK-1-4 Inhibitor I 0.113 | [9] -0.028 | ralimetinib -0.033 | [10] 0.087 | [11] 0.066 | [12] 0.059 | [13] 0.063 | [14] -0.02 | [15] -0.036 | [16] 0

SCNM1 (UniProt Q9BWG6)
Chain of UniProt Q9BWG6 (Q9BWG6 whole entry, looked up): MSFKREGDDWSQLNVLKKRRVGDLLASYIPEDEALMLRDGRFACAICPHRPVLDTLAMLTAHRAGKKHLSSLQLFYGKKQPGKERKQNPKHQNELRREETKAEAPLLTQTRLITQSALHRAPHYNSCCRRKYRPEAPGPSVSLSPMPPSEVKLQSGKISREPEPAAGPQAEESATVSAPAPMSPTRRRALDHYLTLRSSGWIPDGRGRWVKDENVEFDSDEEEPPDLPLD
inactive: erlotinib 0.045 | [2] 0.044 | [5] -0.005 | [7] -0.054 | [8] -0.158 | IRAK-1-4 Inhibitor I -0.021 | [9] -0.026 | ralimetinib 0.013 | [10] 0.012 | [11] 0.062 | [12] 0.065 | [13] -0.189 | [14] 0.06 | [15] -0.069 | [16] -0.221

RBM45 (UniProt Q8IUH3)
active: [16] 0.487
inactive: [9] -0.077 | [12] -0.127 | [14] 0.038

SEC16A isoform 2 (UniProt O15027)
inactive: [5] -0.07 | IRAK-1-4 Inhibitor I -0.053 | ralimetinib -0.103 | [10] -0.062 | [15] 0.167

RLIM (UniProt Q9NVW2)
inactive: [4] -0.021 | ibrutinib 0.014 | [14] 0.465

SEC16A isoform 3 (UniProt O15027)
inactive: [5] 0.41 | IRAK-1-4 Inhibitor I 0.123 | ralimetinib -0.283 | [10] -0.122 | [13] -0.006 | [15] -0.023

RNPC3 (UniProt Q96LT9)
Chain of UniProt Q96LT9 (Q96LT9 whole entry, looked up): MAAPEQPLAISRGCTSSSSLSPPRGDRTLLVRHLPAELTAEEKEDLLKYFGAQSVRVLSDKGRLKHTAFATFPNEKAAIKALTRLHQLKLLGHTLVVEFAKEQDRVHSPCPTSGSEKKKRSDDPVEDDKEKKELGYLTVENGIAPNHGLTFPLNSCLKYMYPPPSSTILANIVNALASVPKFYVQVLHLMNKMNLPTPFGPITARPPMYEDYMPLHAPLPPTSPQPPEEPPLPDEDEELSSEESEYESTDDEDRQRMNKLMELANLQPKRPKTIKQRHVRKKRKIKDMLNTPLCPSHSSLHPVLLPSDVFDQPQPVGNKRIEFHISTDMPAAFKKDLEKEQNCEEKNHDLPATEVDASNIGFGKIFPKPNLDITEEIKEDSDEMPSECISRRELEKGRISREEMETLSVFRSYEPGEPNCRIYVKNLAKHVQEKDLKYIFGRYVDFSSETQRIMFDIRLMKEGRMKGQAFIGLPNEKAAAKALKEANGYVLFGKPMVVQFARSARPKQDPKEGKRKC
inactive: erlotinib 0.004 | [2] -0.059 | [5] 0.011 | IRAK-1-4 Inhibitor I 0.076 | [9] 0.017 | ralimetinib 0.02 | [10] -0.029 | [11] -0.122 | [12] -0.027 | [13] -0.015 | [14] -0.028 | [15] 0.054 | [16] -0.003

RBM4 isoform 3 (UniProt Q9BWF3)
inactive: [14] -0.092

SELENOK (UniProt Q9Y6D0)
Chain of UniProt Q9Y6D0 (Q9Y6D0 whole entry, looked up): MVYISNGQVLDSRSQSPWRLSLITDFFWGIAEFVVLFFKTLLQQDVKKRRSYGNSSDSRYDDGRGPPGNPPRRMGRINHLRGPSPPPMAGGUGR
inactive: [1] -0.075 | [3] 0.02 | [4] 0.089 | [6] 0.044 | ibrutinib 0.05 | [9] -0.134 | [12] 0.092 | [13] -0.164 | [16] 0.022

S100A6 (UniProt P06703)
inactive: erlotinib 0.045 | [1] 0.346 | [2] -0.025 | [3] 0 | [5] -0.196 | [6] 0.02 | [7] 0.352 | [8] 0.151 | IRAK-1-4 Inhibitor I -0.209 | [9] -0.082 | ralimetinib 0.117 | [10] 0.152 | [11] -0.01 | [14] 0.04 | [15] 0.199 | [16] 0.032
active: [13] 0.793

RFNG (UniProt Q9Y644)
inactive: [12] 0.023

QSER1, A0A3B3IRW6
inactive: erlotinib -0.056 | [1] 0.025 | [2] 0.054 | [3] -0.057 | [5] -0.006 | [6] 0.059 | [7] 0.002 | [8] -0.046 | IRAK-1-4 Inhibitor I -0.014 | [9] -0.047 | ralimetinib -0.014 | [10] -0.021 | [11] -0.009 | [12] -0.001 | [13] 0.037 | [14] 0.009 | [15] 0.087 | [16] -0.087

RPS6KA5 (UniProt O75582)
Chain of UniProt O75582 (O75582 whole entry, looked up): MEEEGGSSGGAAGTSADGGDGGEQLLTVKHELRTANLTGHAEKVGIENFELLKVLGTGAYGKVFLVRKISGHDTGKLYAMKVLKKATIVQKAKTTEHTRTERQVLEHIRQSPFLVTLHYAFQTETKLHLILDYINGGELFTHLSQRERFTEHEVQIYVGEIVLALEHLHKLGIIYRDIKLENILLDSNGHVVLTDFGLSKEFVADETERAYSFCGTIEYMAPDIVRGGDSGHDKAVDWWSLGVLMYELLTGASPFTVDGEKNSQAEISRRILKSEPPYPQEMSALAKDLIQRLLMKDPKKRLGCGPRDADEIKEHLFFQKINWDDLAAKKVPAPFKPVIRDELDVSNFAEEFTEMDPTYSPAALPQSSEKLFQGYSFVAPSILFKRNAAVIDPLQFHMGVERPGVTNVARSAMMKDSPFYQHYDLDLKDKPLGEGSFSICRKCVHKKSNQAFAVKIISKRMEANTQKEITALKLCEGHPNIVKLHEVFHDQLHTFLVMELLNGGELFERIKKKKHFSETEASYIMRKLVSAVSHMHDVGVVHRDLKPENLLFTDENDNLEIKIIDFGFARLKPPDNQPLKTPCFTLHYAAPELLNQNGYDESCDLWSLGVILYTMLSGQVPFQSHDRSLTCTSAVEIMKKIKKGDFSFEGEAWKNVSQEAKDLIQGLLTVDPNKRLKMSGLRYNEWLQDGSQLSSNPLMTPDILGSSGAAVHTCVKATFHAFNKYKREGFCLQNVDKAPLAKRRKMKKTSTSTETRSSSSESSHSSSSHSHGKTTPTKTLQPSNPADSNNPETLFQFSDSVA
active: [14] -0.441
inactive: erlotinib -0.036 | [1] -0.161 | [2] 0.2 | [3] 0.014 | [5] 0.023 | [6] 0.152 | [7] -0.02 | [8] -0.11 | IRAK-1-4 Inhibitor I 0.014 | [9] 0.173 | ralimetinib -0.02 | [10] -0.055 | [11] -0.027 | [12] 0.011 | [13] -0.04 | [15] 0.004 | [16] 0.005

RAD17 (UniProt O75943)
Chain of UniProt O75943 (O75943 whole entry, looked up): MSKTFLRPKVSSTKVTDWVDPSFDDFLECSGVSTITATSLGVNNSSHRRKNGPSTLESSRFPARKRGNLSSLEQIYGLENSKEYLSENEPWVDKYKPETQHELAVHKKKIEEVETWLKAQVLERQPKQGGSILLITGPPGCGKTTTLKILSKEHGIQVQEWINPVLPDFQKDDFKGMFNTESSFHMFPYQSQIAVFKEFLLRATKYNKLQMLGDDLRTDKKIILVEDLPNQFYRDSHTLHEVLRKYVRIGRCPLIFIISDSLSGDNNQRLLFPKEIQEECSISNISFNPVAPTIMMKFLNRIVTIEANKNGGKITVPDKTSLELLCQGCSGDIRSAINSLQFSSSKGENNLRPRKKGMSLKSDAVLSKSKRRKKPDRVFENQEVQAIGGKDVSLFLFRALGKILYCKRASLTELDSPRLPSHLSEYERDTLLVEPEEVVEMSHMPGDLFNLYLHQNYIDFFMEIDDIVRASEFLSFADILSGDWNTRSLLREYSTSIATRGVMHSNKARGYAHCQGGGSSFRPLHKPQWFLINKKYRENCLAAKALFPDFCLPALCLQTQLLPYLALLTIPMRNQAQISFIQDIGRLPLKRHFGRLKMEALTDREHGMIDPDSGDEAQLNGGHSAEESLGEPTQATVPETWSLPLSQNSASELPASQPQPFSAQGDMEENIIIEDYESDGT
active: [6] -0.458
inactive: [1] 0.005 | [3] -0.1 | [4] 0.014 | [5] -0.047 | [7] 0.031 | [8] 0.019 | IRAK-1-4 Inhibitor I 0.021 | ibrutinib 0.023 | ralimetinib 0.054 | [10] 0.041 | [12] 0.026 | [13] -0.029 | [14] -0.041 | [15] 0.049

RHBDD1 (UniProt Q8TEB9)
inactive: [1] -0.476 | [3] 0.19 | [4] 0.337 | [6] -0.056 | [7] -0.093 | [8] 0.159 | ibrutinib -0.059 | [16] 0.038
active: [9] -0.518

SEMA4G isoform 2 (UniProt Q9NTN9)
Chain of UniProt Q9NTN9 (Q9NTN9 whole entry, looked up): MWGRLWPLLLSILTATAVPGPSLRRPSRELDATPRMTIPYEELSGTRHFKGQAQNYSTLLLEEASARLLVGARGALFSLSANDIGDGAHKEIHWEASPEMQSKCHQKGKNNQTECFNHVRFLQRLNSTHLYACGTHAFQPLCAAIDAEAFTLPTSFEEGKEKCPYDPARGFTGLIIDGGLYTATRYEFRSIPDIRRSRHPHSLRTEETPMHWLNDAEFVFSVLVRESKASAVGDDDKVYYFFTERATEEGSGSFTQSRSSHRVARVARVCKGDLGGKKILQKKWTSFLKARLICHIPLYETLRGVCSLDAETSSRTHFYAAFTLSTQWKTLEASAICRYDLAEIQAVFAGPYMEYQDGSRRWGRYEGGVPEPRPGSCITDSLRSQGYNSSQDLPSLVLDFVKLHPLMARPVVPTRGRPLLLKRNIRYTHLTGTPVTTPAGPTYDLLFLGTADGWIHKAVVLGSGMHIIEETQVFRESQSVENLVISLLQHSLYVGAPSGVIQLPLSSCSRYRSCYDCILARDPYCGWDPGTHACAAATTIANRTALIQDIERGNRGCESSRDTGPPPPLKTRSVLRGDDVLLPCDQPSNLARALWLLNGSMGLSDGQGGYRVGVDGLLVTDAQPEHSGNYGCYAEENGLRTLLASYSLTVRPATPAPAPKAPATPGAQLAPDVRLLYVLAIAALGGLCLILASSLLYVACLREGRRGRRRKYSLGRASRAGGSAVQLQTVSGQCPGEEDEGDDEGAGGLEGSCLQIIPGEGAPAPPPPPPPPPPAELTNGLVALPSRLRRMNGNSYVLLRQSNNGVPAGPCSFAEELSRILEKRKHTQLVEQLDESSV
inactive: erlotinib 0.005 | [1] -0.137 | [2] -0.063 | [3] 0.032 | [6] -0.011 | [7] 0.034 | [8] -0.112 | [11] -0.013 | [13] -0.021 | [14] -0.137

RPS6KA3 (UniProt P51812)
Chain of UniProt P51812 (P51812 whole entry, looked up): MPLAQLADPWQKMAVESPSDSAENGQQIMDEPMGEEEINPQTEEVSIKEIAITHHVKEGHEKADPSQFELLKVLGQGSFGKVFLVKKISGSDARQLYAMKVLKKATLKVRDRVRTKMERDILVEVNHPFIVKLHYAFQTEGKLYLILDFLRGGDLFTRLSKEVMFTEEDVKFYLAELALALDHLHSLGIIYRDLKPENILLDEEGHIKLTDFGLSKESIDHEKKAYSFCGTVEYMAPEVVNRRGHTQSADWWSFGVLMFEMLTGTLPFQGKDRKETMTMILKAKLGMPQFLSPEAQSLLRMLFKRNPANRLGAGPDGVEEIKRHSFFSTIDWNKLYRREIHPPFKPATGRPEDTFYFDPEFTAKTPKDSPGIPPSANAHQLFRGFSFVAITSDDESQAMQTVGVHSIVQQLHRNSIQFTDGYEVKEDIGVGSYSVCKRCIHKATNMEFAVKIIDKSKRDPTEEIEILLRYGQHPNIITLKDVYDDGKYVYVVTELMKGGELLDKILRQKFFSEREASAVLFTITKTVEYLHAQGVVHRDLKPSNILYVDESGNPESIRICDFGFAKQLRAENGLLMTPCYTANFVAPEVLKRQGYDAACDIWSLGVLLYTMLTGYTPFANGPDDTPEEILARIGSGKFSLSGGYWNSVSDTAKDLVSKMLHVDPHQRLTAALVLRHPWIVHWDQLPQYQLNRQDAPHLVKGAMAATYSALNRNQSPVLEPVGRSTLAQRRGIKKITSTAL
inactive: erlotinib -0.04 | [1] -0.003 | [2] 0.182 | [4] 0.004 | [5] 0.026 | [6] 0.328 | [7] 0.082 | [8] -0.043 | IRAK-1-4 Inhibitor I -0.019 | ibrutinib -0.04 | ralimetinib -0.004 | [10] -0.032 | [11] -0.11 | [12] -0.043 | [13] -0.02 | [14] -0.061 | [15] 0.006 | [16] -0.039
active: [9] 0.56

RBBP7 (UniProt C9J7L0)
inactive: [12] -0.187

SAP30 (UniProt O75446)
Chain of UniProt O75446 (O75446 whole entry, looked up): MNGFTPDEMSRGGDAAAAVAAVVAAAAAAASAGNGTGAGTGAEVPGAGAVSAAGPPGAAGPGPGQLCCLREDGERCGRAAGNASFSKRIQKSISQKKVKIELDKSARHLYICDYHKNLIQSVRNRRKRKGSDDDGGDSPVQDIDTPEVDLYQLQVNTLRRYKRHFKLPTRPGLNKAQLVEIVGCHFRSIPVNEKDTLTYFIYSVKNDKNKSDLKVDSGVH
inactive: [1] 0.06 | [3] 0.025 | [4] -0.037 | [6] 0.013 | [7] 0.011 | [8] 0.067 | ibrutinib 0.058 | [9] 0.033 | [12] 0.101 | [13] -0.007 | [14] 0.016 | [16] 0.006

RNF17 (UniProt Q9BXT8)
inactive: erlotinib -0.055 | [2] 0.008 | [4] 0.553 | [5] 0.013 | [7] -0.025 | [8] 0.033 | IRAK-1-4 Inhibitor I 0.055 | ibrutinib -0.098 | [9] 0.035 | ralimetinib -0.044 | [10] -0.254 | [11] -0.023 | [13] 0.077 | [14] -0.196 | [15] -0.044 | [16] -0.068

From the supplement of paper PMC10849652
